Structures are written as SMILES. This is part of a sample that, as a whole, favours compounds with a hit. Of some 83,000 tested, about 20% had one in any assay.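 Negative percent growth values reflect cell death: -40 means 40% of the cells present at the start died, and -100 means all died.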 A number with no mark means an inactive call. Calls of active or inactive are those of the source.

The subject of this assay is SR leukemia. The assay can be described thus: NCI-60 one-dose screen, 48 h (100 = growth as untreated, 0 = no growth, -100 = all killed). The note with it: 10 µM. Here is the method:
Growth inhibition of the SR human tumor cell line is measured as a screen for anti-cancer activity. Cells are grown in 96 well plates and exposed to the test compound for 48 hours. Compounds are tested at a single concentration, which is 10^-5 M for most compounds. The reported endpoint is percent growth (GI% or GIPRCNT), where numbers from 0 - 100% represent growth inhibition, and numbers from -100% - 0 represent cell death. For example, a value of 40 represents 60% growth inhibition. A value of 0 means no net growth occurred over the course of the experiment. A value of -40 indicates 40% of cells at the beginning of the experiment died by the end of the experiment. A value of -100 means all cells are dead at the end of the experiment.
NCI-60 Human Tumor Cell Lines Screen was performed using the standard one-dose NCI protocol, which is described in more detail at https://dtp.cancer.gov/discovery_development/nci-60/default.htm.
Compounds with GIPRCNT values below 10 were considered active. Activity score was based on GIPRCNT using the following formula: […]
Score is 0 for GIPRCNT values of 100 or above, 50 for GIPRCNT values of 0, and 100 for GIPRCNT values of -100.
`O=C1C(c2ccccc2)C2C=CC(C2)N1O` (stereo not given): the growth was 105%.

Take `COc1cc(C(=C2O[C@@H]([C@H]3COC(C)(C)O3)[C@H]3OC(C)(C)O[C@@H]23)c2cc(OC)c(OC)c(OC)c2)cc(OC)c1OC`: the growth is 90.6%.

On to `CC1(O)CCC2CC3OC3(C)CCC3OC3(C)CCC1C2(C)C` (stereo not given), for which the growth is 116%.

On to `CCOC(=O)N1C/C(=C/c2ccc(F)cc2)C(=O)/C(=C/c2ccc(F)cc2)C1`, for which the growth is -19.9% (active).

Take `O=C(CCCCCCC(=O)Nc1cccnc1)NO`: the growth is 28.6%.

For `CCCCCCCCCCCCCC[n+]1ccc(C(N)=O)cc1`, the growth was -15.8% (active).

`COc1ccc([N+](=O)[O-])c(C(=O)O)c1`: the growth is 93.8%.

On to `COc1cc(-c2cc(/C=C/C(=O)c3ccc4c(c3)OCO4)[nH]n2)cc(OC)c1OC`, for which the growth was -15.1% (active).

As for `CCC1(C(C)C)NC(=O)NC1=O` (stereo not given), the growth was 90.2%.

In the case of `COc1ccc2c(c1)C(=O)c1c-2c(OCCN(C)C)nc2cc(OC)c(OC)cc12`, the growth was 1.83% (active).

On to `O=C1ON=[N+](c2ccc(Cc3ccc([N+]4=NOC(=O)C4CN4CCOCC4)cc3)cc2)C1CN1CCOCC1` (stereo not given), for which the growth was 23%.

Regarding `O=C1/C(=C/c2ccc(Cl)cc2)SC(=Nc2ccc(Cl)cc2)N1Cc1nc2ccccc2[nH]1`, the growth is 46.6%.

As for `CCN1CCCC1CNC(=O)c1ncc(-c2ccc(C(F)(F)F)cc2)c(NC2CCCCCC2)n1` (stereo not given), the growth is -16.6% (active).

For `Cn1c([N+](=O)[O-])cnc1/C=C1\Oc2ccc(Cl)cc2C1=O`, the growth is 11.6%.

On to `COc1cc2nc(Nc3cccc(NC(C)=O)c3)nc(N)c2cc1OC`, for which the growth was 107%.

For `O=C(Nc1ccncc1)C(=O)c1cn(S(=O)(=O)c2ccc(F)cc2)c2ccccc12`, the growth is 2.09% (active).

`COc1ccc(/C=C2/CN(CCC#N)C/C(=C\c3ccc(OC)cc3)C2=O)cc1`: the growth is -2.63% (active).

On to `CCCCCCCNc1nc(C=O)ncc1-c1ccc(C(F)(F)F)cc1`, for which the growth was -2.53% (active).

For `NC(=O)SCC(=O)Nc1ccc(S(N)(=O)=O)cc1`, the growth was 110%.

With `CN(C)c1ccc(/C=C/C=N/NC(=O)c2cc(O)c(O)c(O)c2)cc1`, the growth was 32.9%.

As for `CN(C)CCN1C(=O)c2cccc3c(-c4ccc5ncn(C6CCCCC6)c5c4)ccc(c23)C1=O`, the growth was 3.59% (active).

In the case of `Cc1ccc(CC#N)cc1C`, the growth was 89.3%.

Consider `ClCC#CCSc1ncnc2c1ncn2CC#CCCl`, for which the growth was 14.6%.

For `COc1ccc(-c2nn(-c3cccc(NC(=O)c4ccc(N5CCOCC5)c(C(F)(F)F)c4)c3)cc2-c2ccncc2)cc1Cl`, the growth is 27.2%.

For `CCCCCC(=O)c1ccc(OCCCN2CCN(C(=O)OCC)CC2)cc1`, the growth is 84.4%.

Consider `Cc1cc(O)c(C(C)(C)C)cc1Sc1cc(C(C)(C)C)c(O)cc1C`, for which the growth is -33.1% (active).

Take `COc1ccc2nc3cc(Cl)ccc3c(NCCNCC(C)O)c2c1` (stereo not given): the growth is 2.01% (active).

Take `O=C(CC(c1ccccc1)N1CCOCC1)c1ccccc1` (stereo not given): the growth was -32.7% (active).

As to `O=[N+]([O-])c1cccc(-c2ncc(-c3ccc(Cl)cc3Cl)[nH]2)c1`, the growth was -36.6% (active).

As to `CC/C(C)=C(\C)C(=O)O`, the growth is 107%.

Consider `Nc1c(C(=O)Nc2cccc3ccccc23)sc2nc3c(cc12)C(=O)CCC3`, for which the growth was 4.39% (active).

With `N#CCCN1C/C(=C/c2ccccc2)C(=O)/C(=C/c2ccccc2)C1`, the growth was -2.02% (active).

Consider `COc1cc(OC)cc(-c2cncn2-c2ccc(-c3nc4cc(OC)cc(OC)c4s3)cc2)c1`, for which the growth is 35.5%.

On to `CCOC(=O)C1(CC(C)C)CCOC1=O` (stereo not given), for which the growth was 104%.

For the molecule `Cn1c([N+](=O)[O-])cnc1/C=C1\Oc2cc(Cl)ccc2C1=O`, the growth is 8.29% (active).

With `COc1ccc(-c2nc3sc(-c4ccccc4)c(-c4ccccc4)n3c2/C=C/C(=O)c2ccccn2)cc1`, the growth was 78.4%.

As to `COc1ccc(-c2ccc3cc(C(=O)Nc4ccc(O)c(C(=O)/C=C/c5cc(OC)c(OC)c(OC)c5)c4)ccc3c2)cc1`, the growth was 60.3%.

Turning to `O=C(Nc1cccc(-n2cc(-c3ccncc3)c(-c3ccc(O)c(Cl)c3)n2)c1)Nc1cccc(C(F)(F)F)c1`, the growth was -16.7% (active).

`Cc1cc(=O)[nH]c(N/N=C/c2ccccc2O)n1`: the growth was 26.8%.

`C=C(C(=O)c1ccccc1)C(NC(C)(C)C)c1ccccc1` (stereo not given): the growth is -17.7% (active).

For the origin of these results see PubChem BioAssay (NCI).
